Consider 14 molecules from PubChem BioAssay (NCI).

SMILES strings stand for the structures. Where “and” joins values, the source holds several entries; their conditions need not be identical. Identical values can stand only once. About 79,000 compounds went through this panel and 15% of them were active in at least one assay; those are over-represented in the sample as a whole. Unmarked numbers belong to inactive results. Calls of active or inactive are those of the source. Cut-off read from the data, not from the text of the source: active = growth inhibition above about 70%; inactive = the rest. *1 amine or outer side, *2 acyl side, *3 side chain or, on linkers, in order; H or OH if unused. Where a SMILES comes first, the peptide text is derived from it. Bridges are numbered along the chain shown (N, C = ends). [ ]: non-standard residue; d: D form. The star is where a group is joined. ξ: configuration not given here. ξOrn(4,5-diOH) = O=C(C(CC(O)C(O)N[*:3])N[*:1])[*:2]; ξhTyr(βξ-OH,γξ-OH) = NC(C(=O)O)C(O)C(O)c1ccc(O)cc1; ξPro(3ξ-OH,4ξ-Me) = CC1CNC(C(=O)O)C1O; X1 = CCCCC/C=C/C/C=C\CCCCCCCC(=O)*; Hyp = O=C(O)[CH]1C[CH](O)CN1

This test in a line: NCI Yeast Anticancer Drug Screen. Data for the bub3 strain (AID 167). Particulars: S. cerevisiae bub3 mutant strain, stronger effect = higher value. How it is done: Growth inhibition of yeast strains with defined genetic alterations is measured as a screen for potential anti-cancer activity. Selected strains with alterations in DNA damage repair or cell cycle control were exposed to compounds and growth inhibition was measured relative to vehicle treated controls. The strain used in this assay is bub3

Setting [1] is: at 5.0 µM (retest, dose inferred, filed as 0.5).
[2] abbreviates: at 50.0 µM (retest, dose inferred, filed as 5.0).

Consider `C/C(=N\NC(=S)Nc1ccc(Cl)cc1)c1nc2ncccc2[nH]1`, for which the growth inhibition reads like this: under setting [1], -28%; under setting [2], 95% (active); (at 50.0 µM) 90.1% (active).

In the case of `Cc1ccc(NCCN(C)C)c2c(=O)c3ccc(O)cc3sc12`, the growth inhibition under setting [1] was -1%, the growth inhibition under setting [2] was 84% (active) and the growth inhibition (at 50.0 µM) is 98.2% (active).

Take `CCC(C(c1ccc(Cl)cc1)c1ccc(Cl)c(Cl)c1)[N+](=O)[O-]` (stereo not given): the growth inhibition was 19% under setting [1], 38% under setting [2] and 47.5% (at 50.0 µM).

Turning to `O=C(O)CCn1c2ccccc2c2ccccc21`, the growth inhibition under setting [1] is -6%, the growth inhibition under setting [2] was 61% and the growth inhibition (at 50.0 µM) is 55.5%.

For the molecule `CCCCCCCCCCCCCCCC[n+]1ccc(/C=C/c2ccccc2)cc1`, the growth inhibition reads like this: under setting [1], 88% (active); under setting [2], 97% (active); (at 50.0 µM) 97.8% (active).

Consider `COc1ccc2ccccc2c1-c1c(O)ccc2ccccc12`, for which the growth inhibition by setting is: under setting [1], -6%; under setting [2], 64%; (at 50.0 µM) 97.9% (active).

With `COc1ccc(OC(=O)c2ccccc2)c2c1C(=O)C=CC2=O`, the growth inhibition is -1% under setting [1], 24% under setting [2] and 76.8% (active) (at 50.0 µM).

`CCCCC/C=C/C/C=C\CCCCCCCC(=O)NC1CC(O)C(O)NC(=O)C2C(O)C(C)CN2C(=O)C(C(C)O)NC(=O)C(C(O)C(O)c2ccc(O)cc2)NC(=O)C2CC(O)CN2C(=O)C(C(C)O)NC1=O` (stereo not drawn) (X1-[ξOrn(4,5-diOH)]T[Hyp][ξhTyr(βξ-OH,γξ-OH)]T[ξPro(3ξ-OH,4ξ-Me)]; lactam 1-C; configuration not given here): the growth inhibition was 11% under setting [1], 97% (active) under setting [2] and 89.9% (active) (at 50.0 µM).

For `O=C(Oc1c(I)ccccc1=O)c1ccc([N+](=O)[O-])cc1`, the growth inhibition by setting is: under setting [1], 21%; under setting [2], 98% (active); (at 50.0 µM) 99% (active).

With `Clc1ccc2nc3ccccc3nc2c1`, the growth inhibition under setting [1] is 21%, the growth inhibition under setting [2] is 78% (active) and the growth inhibition (at 50.0 µM) was 92.3% (active).

`CCC(C)(O)Cc1cnccn1` (stereo not given): the growth inhibition was 0% under setting [1], 1% under setting [2] and 12.1% (at 50.0 µM).

In the case of `O=C1c2ccccc2C(=O)c2cc(S(=O)(=O)Cl)ccc21`, the growth inhibition under setting [1] was 98% (active), the growth inhibition under setting [2] was 99% (active) and the growth inhibition (at 50.0 µM) is 72.5% (active).

For `Cc1ccc(S(=O)(=O)OCCCCOS(=O)(=O)c2ccc(C)cc2)cc1`, the growth inhibition runs as follows: under setting [1], -2%; under setting [2], 2%; (at 50.0 µM) -17.2%.

Take `COC1OC(CO)C(O)C(O)C1O` (stereo not given): the growth inhibition (at 50.0 µM) was -12.3% and 5.7% and -2.25%.
